Laboratory results from PubChem BioAssay (NCATS).
“And” between values parts separate entries of the source, which are not always exact repeats. Equal values may be shown once. Some compounds were tested as several samples or in several runs, with calls that do not always agree. The source made the active and inactive calls. Calls follow the shape of the full dose curve.

Assay: qHTS drug screen for cell cycle checkpoint inhibitors in PARPi-resistant BRCA-mutant ovarian cancer cell lines. (AID 1963452)
Conditions: PEO1/OlaR viability, CellTiter-Glo luminescence, 96 h; for Z-AUC: stronger effect = lower value
Source text: Women's Malignancies Branch, Center for Cancer Research (CCR),
National Cancer Institute (NCI), National Institutes of Health (NIH), Bethesda, MD
Poly (ADP-ribose) polymerase inhibitors (PARPis) have changed the treatment paradigm in breast cancer gene (BRCA) - mutant high-grade serous ovarian carcinoma (HGSC). However, most patients eventually develop resistance to PARPis, highlighting an unmet need for improved therapeutic strategies. Using high-throughput drug screens, we identified ataxia telangiectasia and rad3-related protein/checkpoint kinase 1 (CHK1) pathway inhibitors as cytotoxic and further validated the activity of the CHK1 inhibitor (CHK1i) prexasertib in PARPi-sensitive and -resistant BRCA-mutant HGSC cells and xenograft mouse models. CHK1i monotherapy induced DNA damage, apoptosis, and tumor size reduction. We then conducted a phase 2 study (NCT02203513) of prexasertib in patients with BRCA-mutant HGSC. The treatment was well tolerated but yielded an objective response rate of 6% (1 of 17; one partial response) in patients with previous PARPi treatment. […] BRCA reversion mutation in previously PARPi-treated BRCA-mutant patients was not associated with resistance to CHK1i.
Among others, 1082 oncology drugs, both approved and investigational, were prioritized based on their status in clinical trial development. […] Drugs with average Z-AUC values less than -1.0 in all three cell lines were classified as "hits" resulting in 151 oncology drug hits. The screen also confirmed cross-resistance between olaparib and other PARPis (rucaparib, niraparib, and talazoparib) in PARPi-resistant PEO1/OlaR and PEO4.
[1] G. L. Lin, K. M. Wilson, M. Ceribelli, B. Z. Stanton, P. J. Woo, S. Kreimer, E. Y. Qin, X. Zhang, J. Lennon, S. Nagaraja, P. J. Morris, M. Quezada, S. M. Gillespie, D. Y. Duveau, A. M. Michalowski, P. Shinn, R. Guha, M. Ferrer, C. Klumpp-Thomas, S. Michael, C. McKnight, P. Minhas, Z. Itkin, E. H. Raabe, L. Chen, R. Ghanem, A. C. Geraghty, L. Ni, K. I. Andreasson, N. A. Vitanza, K. E.Warren, C. J. Thomas, M. Monje, Therapeutic strategies for diffuse midline glioma from high-throughput combination drug screening. Sci. Transl. Med. 11, (2019).
[2] T. M. Yamamoto, A. McMellen, Z. L. Watson, J. Aguilera, R. Ferguson, E. Nurmemmedov, T. Thakar, G. L. Moldovan, H. Kim, D. M. Cittelly, A. M. Joglar, E. P. Brennecke, H. Wilson, K. Behbakht, M. J. Sikora, B. G. Bitler, Activation of Wnt signaling promotes olaparib resistant ovarian cancer. Mol. Carcinog. 58, 1770 - 1782 (2019).
PROTOCOL TABLE (as described by Inglese J, Shamu CE and Guy RK. 2007)
SEQUENCE No. (e.g., 1, 2, 3, etc.); […] (e.g., Cells, Incubation, Reagent, etc.); VALUE; DESCRIPTION.
1; Compounds; 20nL; 1536-well white tissue culture-treated plates.
2; Cells; 5 uL; PEO1, PEO4, and PEO1/OlaR cells at 600 cells per well.
3; Incubation; 96 hr; 37C, 95% humidity, 5% CO2.
4; Reagent; 3 uL; CellTiter-Glo (Promega).
5; Incubation; 15 min; room temperature.
6; Detection; Luminescence, PHERAstar (BMG Labtech) plate reader.
NOTES (numbers refer to Sequence numbers above)
1. MIPE 5.0 compounds were acoustically dispensed by Echo Acoustic Liquid Handler (Beckman Coulter Life Sciences). Each compound was plated at an 11-point concentration range with 1:3 dilution. Bortezomib, a proteasome inhibitor (final concentration, 20 uM), was used as a positive.
2. PEO1, PEO4, and PEO1/OlaR were trypsinized and dispensed in 5 uLof growth medium using a Multidrop Combi dispenser at a density of 600 cells per well to allow compounds to be present during the exponential growth phase.
3. Plates were incubated for 96 hours at standard incubator conditions and covered by a stainless steel gasketed lid to prevent evaporation.
4. Three microliters of CellTiter-Glo (Promega) were added to each well.
5. Plates were incubated at room temperature for 15 min with a stainless-steel lid in place.
6. Luminescence readings were taken using PHERAstar (BMG Labtech). […]

[1] = measured here: PEO1 parental Z-AUC
Potency is read from the fitted curve at half-maximal effect.

Compound	Potency	Z-AUC	Z-AUC [1]	Z-AUC (measured here: PEO4 Z-AUC)
CN[C@H]1CN(c2ccc3c(=O)c(C(=O)O)cn(-c4nccs4)c3n2)C[C@@H]1OC	1590 nM (active)	-0.941 (inactive)	-1.7 and -1.57	-1.25 and -1.14
CN1CCN(CCCNc2ncc(Cl)c(-c3cc4c(C(=O)NC5CC5)cccc4s3)n2)CC1		-0.322 (inactive)	-0.452	-0.0901
COc1ccc(Oc2cc(NCCC(F)(F)F)c3ncc(-c4ccc(C(=O)NC5CC5)c(C)c4)n3n2)c(F)c1F		1.26 (inactive)	0.0575	-0.837
C/C=C/C[C@@H](C)C(=O)[C@H]1C(=O)N[C@@H](C(C)C)C(=O)N(C)CC(=O)N(C)[C@@H](CC(C)C)C(=O)N[C@@H](C(C)C)C(=O)N(C)[C@@H](CC(C)C)C(=O)N[C@@H](C)C(=O)N[C@H](C)C(=O)N(C)[C@@H](CC(C)C)C(=O)N(C)[C@@H](CC(C)C)C(=O)N(C)[C@@H](C(C)C)C(=O)N1C		-0.152 (inactive)	-0.111	0.176
C=CC(=O)N[C@H]1CN(c2nc(Nc3cn(C)nc3OC)c3ncn(C)c3n2)C[C@@H]1F		0.581 (inactive)	0.0382	0.231
C=CC(=O)Nc1ccc(F)c(-c2ncnc3[nH]cc(C(=O)OCC)c23)c1		0.543 (inactive)	0.95	0.747
N#Cc1c(N)nc(N)nc1N[C@H](c1nc2c(F)ccc(Cl)c2c(=O)n1-c1cccnc1)C1CC1		-1.77 (inactive)	-0.776	-0.121
C[C@@H](OC[C@@]1(c2ccccc2)CC[C@]2(CCC(=O)N2)CN1)c1cc(C(F)(F)F)cc(C(F)(F)F)c1		-0.524 (inactive)	-0.495	-0.395
C[C@@H]1CC2C3C[C@H](F)C4=CC(=O)C=C[C@]4(C)[C@@]3(F)[C@@H](O)C[C@]2(C)[C@@]1(OC(=O)c1ccco1)C(=O)SCF (stereo not given in full)		0.16 (inactive)	0.658	-0.282
COc1ccccc1C(=O)Nc1cc2c(cc1N1CCNC[C@H]1C)n(C)c(=O)n2C		-0.6 (inactive)	-0.159	0.121
COc1cc(Nc2cnc(C#N)c(O[C@H](C)CN(C)C)n2)ncc1-c1cnn(C)c1		-0.958 (inactive)	-0.63	-0.472
O=C(CCCCCCNC(=O)c1cnc(N(c2ccccc2)c2ccccc2Cl)nc1)NO		0.102 (inactive)	-0.152	-0.286
CNC(=O)CCc1cc(-c2ccc(-c3ccc(C(F)(F)F)cc3)cc2)n(-c2ccc(N3CCNCC3)cc2)n1		1.07 (inactive)	-0.284	0.197
